From PubChem BioAssay (EPA / NIEHS)
The source made the active and inactive calls. How the source made its calls: active means hit-call score of the fitted dose curve at least 0.9, where 1 is the maximum; inactive means score below 0.9.

experiment: ATG_MRE_CIS: Attagene CIS-FACTORIAL HepG2 Assay for human Metal Responsive Element (MRE) (AID 2282954); conditions: HepG2 MRE cis-reporter transcription, Attagene multiplex; actives raise or lower the signal
Method in brief: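 Fluorescent reporter fragments separated by capillary electrophoresis give mRNA induction for the MRE unit after 24 h treatment of transfected HepG2 cells. Endogenous transcription-factor activity is read; DMSO serves as negative control and baseline.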

Row | SMILES | AC50 | outcome
1 | COc1cc(-c2nc(NC(=O)c3cc4cc(C)cc(C)c4n3CC(=O)O)sc2CCC2CCCCC2)c(OC)cc1Cl | 6.2 µM (active) | –
2 | CCCCCCCCCCCC(=O)OC | – | inactive
3 | COCCOCCOC | – | inactive
4 | CCCCCCCCCCO | 160 µM (active) | –
5 | CCOC(=O)C(C)(C)Oc1ccc(Cl)cc1 | – | inactive
6 | CC(CO)OC(C)CO (centres undefined) (tested in a mixture with another compound) | – | inactive
7 | CCc1c(C(=O)NN2CCCCC2)nn(-c2ccc(Cl)cc2Cl)c1-c1ccc(Br)cc1 | 4.76 µM (active) | –
8 | CNC(=O)[C@H]1O[C@@H](n2cnc3c(NCc4cc(Cl)ccc4OCc4cc(C)no4)ncnc32)[C@H](O)[C@@H]1N | – | inactive
9 | C[Si]1(C)O[Si](C)(C)O[Si](C)(C)O[Si](C)(C)O1 | – | inactive
10 | CCCCc1ccc2c(n1)[C@@H](c1ccc(OC)cc1C[C@H](C)C(=O)O)[C@H](C(=O)O)[C@H]2c1ccc2c(c1)OCO2 | – | inactive
11 | O=C(O)CCCCC(=O)O | – | inactive
12 | CCCCN(CCCC)CCCC | – | inactive
13 | CN[C@H]1CC[C@@H](c2ccc(Cl)c(Cl)c2)c2ccc(S(N)(=O)=O)cc21 | – | inactive
14 | Cc1cc(=O)[nH]c(=S)[nH]1 | – | inactive
15 | Cc1nc(-c2ccc3c(c2)CCN(CCC2CCC(NC(=O)/C=C/c4ccc(F)cc4)CC2)CC3)no1 (centres undefined) | – | inactive
16 | Cc1ccc(Cl)cc1 | – | inactive
17 | NC(=O)Cn1c(=O)cc(CCN2CCN(c3nccc4sccc34)CC2)c2ccc(F)cc21 | – | inactive
18 | Cc1ccccc1Cl | – | inactive
19 | COc1cc(/C=C/C(=O)CC(=O)/C=C/c2ccc(O)c(OC)c2)ccc1O | 52.6 µM (active) | –
